Data on seven compounds can be found in PubChem BioAssay (Tox21).

Where “and” joins values, the source holds several entries; their conditions need not be identical. Equal values may be shown once. Records with an inconclusive call do not appear. More than one record can exist for a structure, and the calls need not agree. Calls of active or inactive are those of the source. Unless noted, calls come from the whole dose curve; as a rule, active = well fitted curve in the direction sought with a large enough effect in the repeat runs; inconclusive = weak or mixed curves; inactive = no such curve, though single readings can be large; an effect the other way counts as inactive or inconclusive.

The nature of assay [1]: qHTS assay to identify small molecule antagonists of the estrogen related receptor (ERR) signaling pathway from Tox21 library - cell viability counter screen (AID 1224834). Note: nearly all actives have a fitted effect of over 30% in size. Note: potency is the fitted concentration of half-maximal effect. An outline of the steps: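 In this quantitative HTS format, ERR cells receive compounds in DMSO and are incubated for 17.5 h at 37 C. Live-cell protease activity is then detected with CellTiter-Fluor.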

Assay [2] in a line: qHTS assay to identify small molecule agonists of the constitutive androstane receptor (CAR) signaling pathway - cell viability counter screen (AID 1224836). Note: nearly all actives have a fitted effect of over 45% in size. Note: potency is the fitted concentration of half-maximal effect. Summed up: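 HepG2-CYP2B6-hCAR, 2500 cells/well, 4 h pre-incubation; cpd 15 conc + PK11195 0.75 uM final; 23 h, 37 C/5% CO2; CellTiter-Fluor, fluorescence.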
In general terms: Quantitative high-throughput screening tests each substance at several concentrations.

Assay [3] can be described thus: qHTS assay to identify small molecule antagonists of the estrogen related receptor signaling pathway with the pleiotropic PPARgamma coactivator (PGC) from Tox21 10K library - cell viability counter screen (AID 1224840; active = well fitted cell-killing curve with a large enough effect in the repeat runs, not every such curve was filed as active; note: nearly all actives have a fitted effect of over 40% in size; note: potency is the fitted concentration of half-maximal effect). An outline of the steps:
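Viability counter screen, PGC/ERR cells: 17.5 h compound exposure at 37 C, CellTiter-Fluor fluorescence endpoint.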

A short description of assay [4]: qHTS assay to identify small molecule antagonists of the estrogen related receptor signaling pathway with the pleiotropic PPARgamma coactivator (PGC) from Tox21 10K library (AID 1224841; call rule not given here; note: actives are mostly falling curves and most rising ones were filed inactive; nearly all actives have a fitted effect of over 50% in size; note: potency is the fitted concentration of half-maximal effect). Summed up:
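In the PGC/ERR line, DMSO solutions of test chemicals are pin-delivered to 2,000 cells/well six hours after dispensing. Following eighteen hours' incubation, One-Glo reagent is added and luminescence recorded.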

Assay [5] is described as follows: qHTS assay to identify small molecule agonists of the estrogen related receptor signaling pathway with the pleiotropic PPARgamma coactivator (PGC) from Tox21 10K library (AID 1224842). Note: nearly all actives have a fitted effect of over 15% in size. An outline of the steps: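 PGC/ERR reporter cell line, 2,000 cells per well, incubated 6 h at 37 C before 23 nL compound in DMSO was added. After 18 h at 37 C, One-Glo luminescence read following 30 min at room temperature.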

Assay [6] addresses Thyrotropin receptor (Homo sapiens) (UniProt P16473). Kind of assay: qHTS assay to identify small molecule agonists of the thyroid stimulating hormone receptor (TSHR) signaling pathway (AID 1224843; calls by dose curve; note: nearly all actives have a fitted effect of over 45% in size; note: potency is the fitted concentration of half-maximal effect). Summed up:
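Agonist-mode screen: TSHR HEK293 cells received test chemicals for half an hour at room temperature, then HTRF cAMP detection reagents for one hour prior to fluorescence measurement. Each chemical ran as a 15-concentration series, triplicated.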

Assay [7] can be described thus: qHTS assay to identify small molecule agonists of the hypoxia (HIF-1) signaling pathway - cell viability counter screen (AID 1224844; calls by dose curve; note: nearly all actives have a fitted effect of over 50% in size; note: potency is the fitted concentration of half-maximal effect). An outline of the steps:
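Same wells as the HIF-1 reporter screen; ME-180 cells carrying HRE-bla, 17 hr treatment at 37C; CellTiter-Glo luminescence read after 30 min at room temperature.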

A short description of assay [8]: qHTS assay to identify small molecule agonists of H2AX - cell viability counter screen (AID 1224847; calls by dose curve; note: nearly all actives have a fitted effect of over 30% in size; note: potency is the fitted concentration of half-maximal effect). Summed up: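 Cells plated first: CHO-K1, 1000 per well in 10% FBS medium, incubated overnight at 37C. Then 15-point compound titration added (final DMSO 0.76%) for 3 hr. Finally CellTiter-Glo added and luminescence read.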
The nature of assay [9]: qHTS assay to identify small molecule antagonists of the estrogen related receptor (ERR) signaling pathway from Tox21 library (AID 1224848). Note: nearly all actives have a fitted effect of over 50% in size. Note: potency is the fitted concentration of half-maximal effect. Summed up:
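Quantitative high-throughput format: ERR reporter cells (2,000/well) pre-incubated 6 h, treated 18 h at 37 C with compounds in DMSO alongside positive and negative controls, then read by ONE-Glo luminescence.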

Assay [10] is described as follows: qHTS assay to identify small molecule agonists of the estrogen related receptor (ERR) signaling pathway from Tox21 library (AID 1224849; calls by dose curve; note: nearly all actives have a fitted effect of over 15% in size). Particulars: ERR reporter cell line, ONE-Glo luciferase, 18 h. An outline of the steps:
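Reporter cells (ERR, NTP source) treated with Tox21 10K compounds 18 h, 37 C. Readout: ONE-Glo luminescence, 30 min RT.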

Assay [11] in a line: qHTS RealTime-Glo MT Cell Viability Assay in HepG2 cells - 24 hour (AID 1224867). Note: nearly all actives have a fitted effect of over 50% in size. Note: potency is the fitted concentration of half-maximal effect. An outline of the steps: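 HepG2 suspension premixed with RealTime-Glo reagents is plated at 600 cells per well and left 5 h at 37 C/5% CO2. Compounds in DMSO then go in, and bioluminescence reflecting viable cell number is recorded over 40 h.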
Assay [12] in a line: qHTS RealTime-Glo MT Cell Viability Assay in HEK293 cells - 32 hour (AID 1224868). Note: nearly all actives have a fitted effect of over 50% in size. Note: potency is the fitted concentration of half-maximal effect. An outline of the steps:
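Reads taken at 0, 8, 16, 24, 32 and 40 h from the same wells. HEK293 cells (600/well) carried RealTime-Glo reagents from seeding, with compound added after a 5 h settle at 37 C.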

The nature of assay [13]: A CellTox Green Cytotoxicity Assay to monitor cytotoxicity in HEK293 cells - 0 hour (AID 1224869). Note: nearly all actives have a fitted effect of over 50% in size. An outline of the steps:
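Homogeneous no-lysis format: HEK293 cell suspension mixed with CellTox Green reagent, seeded, incubated 5 h at 37 C/5% CO2, then dosed by pintool with compound in DMSO.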

Assay [14] in a line: qHTS RealTime-Glo MT Cell Viability Assay in HepG2 cells - 40 hour (AID 1224870). Note: nearly all actives have a fitted effect of over 50% in size. Note: potency is the fitted concentration of half-maximal effect. Summed up: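 HepG2 cells (600/well) mixed with RealTime-Glo MT reagent, settled 5 h at 37 C/5% CO2 before compound addition. Nonlytic NanoLuc luminescence from viable-cell prosubstrate reduction read repeatedly during 40 h treatment at 37 C.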
For assay [15], the target named is Luciferin 4-monooxygenase (Photinus pyralis) (UniProt P08659). Kind of assay: qHTS assay to identify small molecule inhibitors of firefly luciferase (AID 1224835). Note: nearly all actives have a fitted effect of over 25% in size. Note: potency is the fitted concentration of half-maximal effect. An outline of the steps: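 Biochemical qHTS: compounds run as interplate titrations against purified firefly enzyme, with D-luciferin and ATP each at its KM concentration. Light output recorded by CCD imaging.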

For assay [16], the target named is Nuclear receptor subfamily 1 group I member 3 (Homo sapiens) (UniProt Q14994). Nature of the assay: qHTS assay to identify small molecule antagonists of the constitutive androstane receptor (CAR) signaling pathway (AID 1224838). Note: nearly all actives have a fitted effect of over 40% in size. Note: potency is the fitted concentration of half-maximal effect. An outline of the steps: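 CITCO-stimulated (50 nM final) HepG2 cells stably transfected with hCAR and CYP2B6-2.2kb luciferase were exposed to compounds at 15 concentrations for 24 h at 37 C/5% CO2. A luciferase reagent was added and luminescence recorded after 30 min.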

Assay [17] is described as follows: qHTS assay to identify small molecule agonists of H2AX (AID 1224845; active = well fitted activation curve with a large enough effect in the signal ratio in the repeat runs, not every such curve was filed as active; the % refers to the signal ratio; note: potency is the fitted concentration of half-maximal effect). An outline of the steps: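 Wild-type CHO-K1 cells, plated overnight, exposed 3hr at 37C to 15 concentrations (0.76% DMSO final). Lysed, then HTRF anti-pH2AX (S139) cryptate and anti-H2AX-d2 antibodies, 24 hr room temperature; 665/620 nm emission read.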
The nature of assay [18]: qHTS assay to identify small molecule agonists of the hypoxia (HIF-1) signaling pathway (AID 1224846; active = well fitted activation curve with a large enough effect in the signal ratio in the repeat runs, not every such curve was filed as active; the % refers to the signal ratio). An outline of the steps: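 In ME-180 cells bearing an HRE-bla construct, 17 h treatment with DMSO-dissolved compounds at 37C was followed by CCF4-AM loading to quantify reporter induction.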
Assay [19] has as its target Nuclear receptor subfamily 1 group I member 3 (Homo sapiens) (UniProt Q14994). Nature of the assay: qHTS assay to identify small molecule agonists of the constitutive androstane receptor (CAR) signaling pathway (AID 1224839).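 Note: HepG2 cells stably carrying human CAR and a CYP2B6 luciferase reporter; nearly all actives have a fitted effect of over 15% in size.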 An outline of the steps: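 HepG2-CYP2B6-hCAR cells, 2500/well, 4 h pre-incubation; compounds 15 conc.; PK11195 0.75 uM final; 24 h, 37 C/5% CO2; ONE-Glo luciferase read.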
% is set by controls: 0 for no effect and ±100 for the full control effect.

Thyrotropin receptor (Homo sapiens), sequence (P16473 whole entry, looked up): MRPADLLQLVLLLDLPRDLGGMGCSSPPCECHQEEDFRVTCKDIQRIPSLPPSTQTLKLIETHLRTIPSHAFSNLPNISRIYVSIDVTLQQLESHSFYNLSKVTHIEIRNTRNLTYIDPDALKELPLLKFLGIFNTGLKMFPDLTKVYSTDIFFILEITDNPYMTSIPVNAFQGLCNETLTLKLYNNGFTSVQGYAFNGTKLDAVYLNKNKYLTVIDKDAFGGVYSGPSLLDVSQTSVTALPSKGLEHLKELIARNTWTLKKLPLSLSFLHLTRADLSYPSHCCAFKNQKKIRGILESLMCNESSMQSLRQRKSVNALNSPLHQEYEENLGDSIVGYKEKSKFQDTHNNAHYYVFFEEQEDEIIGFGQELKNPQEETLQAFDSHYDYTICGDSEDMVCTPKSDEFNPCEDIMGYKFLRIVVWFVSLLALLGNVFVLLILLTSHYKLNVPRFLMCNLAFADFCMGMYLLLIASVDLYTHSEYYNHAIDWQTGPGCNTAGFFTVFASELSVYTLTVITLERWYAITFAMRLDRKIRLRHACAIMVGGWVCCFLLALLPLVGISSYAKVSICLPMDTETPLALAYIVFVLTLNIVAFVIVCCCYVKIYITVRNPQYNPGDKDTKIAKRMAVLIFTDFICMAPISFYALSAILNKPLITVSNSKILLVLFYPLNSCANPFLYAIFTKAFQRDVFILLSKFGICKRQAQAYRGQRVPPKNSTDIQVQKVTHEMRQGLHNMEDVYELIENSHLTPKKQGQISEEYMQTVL
Nuclear receptor subfamily 1 group I member 3 (Homo sapiens), sequence (Q14994 whole entry, looked up): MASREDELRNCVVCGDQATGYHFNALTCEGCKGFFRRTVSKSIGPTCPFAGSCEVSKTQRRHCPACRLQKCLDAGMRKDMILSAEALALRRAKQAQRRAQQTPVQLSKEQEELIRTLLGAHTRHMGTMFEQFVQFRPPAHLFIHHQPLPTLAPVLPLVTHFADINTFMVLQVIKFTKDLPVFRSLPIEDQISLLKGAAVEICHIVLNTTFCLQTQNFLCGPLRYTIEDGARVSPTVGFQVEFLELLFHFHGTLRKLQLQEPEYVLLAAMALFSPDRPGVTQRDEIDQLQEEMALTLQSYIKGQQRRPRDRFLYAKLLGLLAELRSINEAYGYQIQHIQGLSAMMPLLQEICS
Luciferin 4-monooxygenase (Photinus pyralis), sequence (P08659 whole entry, looked up): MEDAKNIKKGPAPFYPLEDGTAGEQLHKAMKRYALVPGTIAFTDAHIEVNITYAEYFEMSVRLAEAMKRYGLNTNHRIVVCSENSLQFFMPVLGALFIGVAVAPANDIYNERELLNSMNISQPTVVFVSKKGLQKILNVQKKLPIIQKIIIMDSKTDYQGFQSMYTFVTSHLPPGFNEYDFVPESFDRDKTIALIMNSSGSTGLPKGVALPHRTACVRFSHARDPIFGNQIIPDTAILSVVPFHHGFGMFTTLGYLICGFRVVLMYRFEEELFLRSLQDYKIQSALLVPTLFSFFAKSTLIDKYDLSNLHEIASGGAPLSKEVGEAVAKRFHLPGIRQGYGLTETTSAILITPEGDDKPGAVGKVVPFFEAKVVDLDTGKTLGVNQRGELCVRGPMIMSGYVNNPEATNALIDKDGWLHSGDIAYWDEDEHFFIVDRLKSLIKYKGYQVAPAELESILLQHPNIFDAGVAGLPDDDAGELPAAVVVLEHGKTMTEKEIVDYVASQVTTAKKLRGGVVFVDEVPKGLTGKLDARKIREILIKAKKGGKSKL

In the case of `CN(C)CCCN1c2ccccc2Sc2ccc(Cl)cc21`, the Potency in assay [1] is 54.5 µM (active) and 26.6 µM (active); in assay [2], 48.6 µM (active); in assay [3] it was 48.6 µM (active) and 26.6 µM (active); in assay [7], 49 µM (active); in assay [8], 55.2 µM (active); in assay [9], 54.5 µM (active). In addition, the Potency is 43.6 µM (active) and 23.9 µM (active) in assay [11]; 24.5 µM (active) and 23.9 µM (active) in assay [12]; 30.9 µM (active) and 23.9 µM (active) in assay [14]. For the same compound, the Potency entry in assay [4], in assay [5], in [6] and in assay [13] was “inactive” in each case. Moreover, the activity change, positive = activation in assay [10] (at 42.5 µM (top of the series)) is -35.5% (inactive); in [10] (at 92.4 µM (top of the series)), -80.4% (inactive).

Consider `CCCCCCCCCCC(CO)CCCCCCCC` (configuration not stated), for which the Potency entry in assay [1], in [15], in [16], in assay [3], in [6] and in assay [7] was “inactive” in each case. Moreover, the Potency result in assay [17], in assay [8], in [11], in assay [12], in assay [13] and in assay [14] was “inactive” throughout. In addition, in assay [18], the result was inactive.

Consider `Nc1ccc(O)c(N)c1`, for which the Potency result in assay [16], in assay [3], in assay [5], in [7], in assay [9] and in [11] was “inactive” each time. In addition, the Potency entry in assay [12], in assay [13] and in assay [14] was “inactive” throughout. Also, the Potency in assay [4] is 304 nM (active) and inactive; in assay [6], 54.1 µM (active); in [8] it was 56.3 µM (active) and 50.5 µM (active). In addition, in assay [18], the compound was called inactive. In addition, in [10] (at 92.4 µM (top of the series)), the activity change, positive = activation is -9.18% (inactive) and -12% (inactive).

As for `O=C1CCc2ccccc2O1`, the Potency entry in assay [1], in assay [15], in [3], in [4], in assay [5] and in [6] was “inactive” throughout. In addition, the Potency result in assay [7], in [17], in assay [8], in assay [9], in assay [11] and in assay [12] was “inactive” throughout. Moreover, the Potency result in assay [13] and in assay [14] was “inactive” throughout. Besides, in assay [18], the compound was classed as inactive. The activity change, positive = activation in [10] (at 92.4 µM (top of the series)) is -2.99% (inactive) and -9.1% (inactive).

In the case of `Cc1ccc([N+](=O)[O-])c(C)c1`, the Potency was 17.2 µM (active) and inactive in [1]; 31.7 µM (active) and inactive in assay [15]; 8.63 µM (active) and inactive in assay [16]; 21.7 µM (active) and inactive in assay [3]; 61.1 µM (active) and inactive in [4]; 4.37 µM (active) and inactive in assay [7]. The Potency in [17] is 4.5 µM (active) and inactive; in [9] it was 12.2 µM (active) and inactive; in assay [12] it was 38.9 µM (active) and inactive. The Potency entry in assay [5], in assay [6], in assay [8], in assay [11], in assay [13] and in [14] was “inactive” each time. Further, in assay [18], the compound was called inactive. The activity change, positive = activation in assay [10] (at 92.4 µM (top of the series)) was 6.89% (inactive).

With `CN1CCOCC1`, the Potency result in [1], in [2], in [16], in [19], in assay [3] and in [4] was “inactive” throughout. Besides, the Potency entry in assay [5], in assay [7], in assay [17], in [8], in assay [9] and in assay [11] was “inactive” each time. In addition, the Potency entry in [12], in [13] and in [14] was “inactive” in each case. Also, the compound was classed as inactive in assay [18]. Moreover, in assay [10] (at 92.4 µM (top of the series)), the activity change, positive = activation was -10.1% (inactive) and 3.72% (inactive).

As for `C=C1C[C@H]2[C@@H]3C=C(C)C4=CC(=O)CC[C@]4(C)[C@H]3CC[C@]2(C)[C@@]1(OC(C)=O)C(C)=O`, the Potency result in assay [15], in assay [16], in [19], in assay [3], in [5] and in [7] was “inactive” in each case. Also, the Potency entry in [17], in assay [8], in assay [11], in assay [13] and in assay [14] was “inactive” in each case. Besides, the Potency in assay [4] was 31.3 µM (active); in assay [9] it was 24.8 µM (active) and 21.1 µM (active). In addition, the compound was called inactive in assay [18]. Besides, the activity change, positive = activation in [10] (at 42.5 µM (top of the series)) was -56.4% (inactive) and -29.1% (inactive).
